The sample as a whole holds a higher share of hits than the screen did.
CapD inh = inhibitors of Bacillus anthracis CapD enzyme; purified CapD enzyme, fluorescence intensity read-out; active compounds read low; z-score (concentration not given with the values); 140,000 compounds, 0.23% hits; AID 492967; in the data active = z-score mostly below about -2.9, no sharp cut-off; inactive = mostly above about -1.9
An asterisk follows results filed as active; ! = not confirmed by another sample.

Screening CC(C)(C)NC(=O)c1ccc2c(c1)C(=O)N(Cc1ccco1)C2=O returned CapD inh 0.37.
Screening Cc1ccc(-c2cccc(=O)o2)cc1 returned CapD inh -4*.
For CC(=O)Nc1sccc1C(=O)O the results were CapD inh 0.89.
`COc1ccc(N/N=C(/C#N)S(=O)(=O)c2nsc(C)c2C#N)cc1` gave CapD inh -5.8*.
O=C1CSC(N=Nc2c(O)[nH]c3ccccc23)=N1 was read as CapD inh -4.1*.
For COc1ccccc1C(=O)ON1C(=O)CCC1=O the results were CapD inh -5.5*.
For COc1nc(-c2ccccc2)cc(C(F)(F)F)n1 the results were CapD inh 0.12.
For CCc1ccc(-n2c(=S)sc3c(=O)[nH]c(SCC4OCCO4)nc32)cc1 the results were CapD inh -1.5.
For CCC1C/C(=C/c2ccco2)C(=O)/C(=C/c2ccco2)C1 (stereo not drawn) the results were CapD inh -2.5.
For CN1CCN(CCCNC(=O)C2C3C=CC4(CN(Cc5ccccc5Cl)C(=O)C24)O3)CC1 (stereo not drawn) the results were CapD inh -0.065.
`O=C1C(=O)N(Cc2c(Cl)cccc2Cl)C(=O)N1Cc1cccc(Cl)c1` gave CapD inh -0.005.
For CC1CN(C(=N)c2ccc(Cl)cc2)CC(C)O1 (stereo not drawn) the results were CapD inh -0.28.
CC(C)C(C(=O)O)N1C(=O)/C(=C/c2ccccc2)SC1=S (stereo not drawn) was read as CapD inh -2.1.
CC(C)S(=O)(=O)C1=NSC2=NC(=O)/C(=C\c3ccco3)C(=N)N21 was read as CapD inh -3.8*.
COc1ccc(C=NCC2(c3ccccc3)CCCC2)c(OC)c1 was read as CapD inh -0.075.
For CCOC(=O)c1c(NC(=O)c2sc3ccccc3c2Cl)sc2c1CCC(C(C)(C)C)C2 (stereo not drawn) the results were CapD inh -0.15.
CN(C)N=Nc1ccc(S(=O)(=O)NC(=O)Cc2ccccc2)cc1 was read as CapD inh -1.4.
Screening O=c1oc(-c2cc3ccccc3s2)ns1 returned CapD inh 1.2.
Screening CCC(=S)/C=C1/Sc2ccc(Cl)cc2N1CC returned CapD inh 18.
For NC(=O)c1ccccc1NC(=O)c1cccc(Br)c1 the results were CapD inh 2.7.
Screening CCOC(=O)CCc1c(C)nc2ncnn2c1C returned CapD inh -0.22.
CN(C)/C=C/C=C1\CCCC1=O was read as CapD inh -9*.
Screening C/[N+]([O-])=C/c1ccccc1 returned CapD inh 0.025.
`Nc1nnc(N2CCCCC2)s1` gave CapD inh -0.38.
`OC1(c2ccc(Cl)cc2)CCN(Cc2cn[nH]c2-c2ccccc2)CC1` gave CapD inh -2.3*.
Screening CSC(=NCc1ccco1)Nc1ccc(C)cc1C returned CapD inh 0.095.
O=C1/C(=C/c2cc([N+](=O)[O-])cc(Br)c2O)SC(=S)N1c1ccc([N+](=O)[O-])cc1 was read as CapD inh -0.13.
CN(C)C(=O)/C(=C/C=C/c1ccccc1)NC(=O)c1ccccc1 was read as CapD inh -3.1.
O=C(/C=C/c1ccco1)C1CC1 was read as CapD inh -3.1.
`CCOc1cc2c(cc1OCC)C1C(C(=O)N3CCCC3)c3ccccc3C(=O)N1CC2` (stereo not drawn) gave CapD inh 0.45.
CCCOC(=O)c1ccc(-n2nc(C(F)(F)F)c3c(C)cc(=O)oc32)cc1 was read as CapD inh -0.35.
Screening CC(=O)Nc1ccc(NC(=O)Nc2cccs2)cc1 returned CapD inh -0.18.
Cc1ccc(-c2nc3ccccc3c(=O)o2)cc1 was read as CapD inh 0.44.
Screening CCCN1CCC(NC(C)CCCC(C)(C)O)CC1 (stereo not drawn) returned CapD inh -0.4.
`CS(=O)(=O)C1=NN2C(=N)/C(=C\c3ccco3)C(=O)N=C2S1` gave CapD inh 0.89.
Screening CC1CC(C)CN(C(=O)COC(=O)/C=C/c2ccco2)C1 (stereo not drawn) returned CapD inh -1.7.
For CCN1C(=O)C(=Cc2ccc(-c3ccc(Br)c(Cl)c3)o2)C(=O)N(CC)C1=S the results were CapD inh 0.055.
Screening COc1cccc(CN(Cc2ccco2)S(=O)(=O)c2ccccc2Br)c1 returned CapD inh -0.56.
Cc1ccc(C)n1-c1sccc1C(=O)CC#N was read as CapD inh 0.39.
For N#C/C(=C\c1ccc(-c2cccc(C(=O)O)c2)o1)C(=O)NC1CCCCC1 the results were CapD inh -2.2.
Cc1ccc2c(c1)NC(=O)C(CCCl)O2 (stereo not drawn) was read as CapD inh -0.54.
Screening NCCC12CC3CC(C1)CC(C(=O)O)(C3)C2 returned CapD inh 0.29.
`CCN(CCS(=O)(=O)c1ccc(C)cc1)S(=O)(=O)c1ccccc1` gave CapD inh 0.56.
Screening CCOC(=O)C1=C(CSc2nc3c(cc2C#N)CCC3)OC(N)=C(C#N)C1c1cccs1 (stereo not drawn) returned CapD inh 0.28.
Screening CCC1CCCCN1C(=O)CSc1nnc(-c2ccc(Cl)cc2)o1 (stereo not drawn) returned CapD inh -4.8*.
`CC(=O)N1C(=O)c2ccccc2C1=O` gave CapD inh -5.4*.
COc1cccc(/C=C2/CC(C(C)(C)C)C/C(=C\c3cccc(OC)c3OC)C2=O)c1OC (stereo not drawn) was read as CapD inh -9.2*.
Screening CC(N)CCCC(C)(C)O (stereo not drawn) returned CapD inh -4.1*!.
For COc1cc2[nH]c(=S)nc(Nc3ccc(NC(C)=O)cc3)c2cc1OC the results were CapD inh 2.8.
Screening O=C(NNC(=O)C1CC(c2cccnc2)=NO1)Nc1ccc(Cl)cc1 (stereo not drawn) returned CapD inh -0.07.
Screening O=C(c1c(F)cccc1F)N1CCN(C(=O)c2c(F)cccc2F)CC1 returned CapD inh -0.43.
For Cc1ccc(OC(=O)COc2ccc3ccccc3c2)cc1 the results were CapD inh 1.2.
Screening CC(=O)N1C(=O)/C(=C\C(=O)c2ccc(C)cc2)c2ccccc21 returned CapD inh -0.99.
For COc1ccc(/C=C2/SC(=S)NC2=O)cc1COc1ccc(F)cc1F the results were CapD inh -1.6.
`CN(C)/C=C/C=C/c1cc(=O)cc(/C=C/C=C/N(C)C)o1` gave CapD inh -15*.
Screening CCCCC1(C)OC(=O)C(=Cc2ccc(Br)o2)C(=O)O1 (stereo not drawn) returned CapD inh -4.4*.
O=C1OC/C(=C(\O)c2ccc(Cl)cc2)C1=O was read as CapD inh -5.4*.
CCc1ccc(C(=O)c2cc3ccc(O)cc3oc2=O)cc1 was read as CapD inh -3.6.
For CN1/C(=C\C=C2C(=O)c3ccccc3C2=O)Sc2ccccc21 the results were CapD inh -0.57.
`CCOC(=O)c1nc2ccccc2c(C)c1C` gave CapD inh -0.98.
Screening COC(=O)c1cc(Nc2nc(-c3cc(OC)c(OC)c(OC)c3)nc3ccccc23)cc(C(=O)OC)c1 returned CapD inh 2.7.
N#Cc1c(-c2cccs2)[nH]c(=S)[nH]c1=O was read as CapD inh -1.2.
`COc1ccc(N2C(=O)/C(=C\c3ccc(Br)cc3)C(=O)NC2=S)cc1` gave CapD inh -1.7.
`CCOC(=O)c1[nH]c(C)cc1C` gave CapD inh -0.65.
Screening COc1cccc(C(=O)NN)c1 returned CapD inh 0.76.

Screening data from PubChem.
